Source: the supplement of paper PMC10849652
Of roughly 7,900 targets only a part is listed; those with a hit were picked by preference. About 0.6% of all pairs of compound and target were hits.

How the values were obtained:
Experiment in all cases: log2 fold change, soluble protein after heating vs DMSO (PISA); higher = thermal stabilisation; K562 cells, 10 uM, 30 min; active = over 0.2 and 3.5 SD of the protein, either way, in both replicates (recomputed)
[1] = compound: CC1=C(C=C(C=C1)NC(=O)C2=CC(=CC=C2)C(C)(C)C#N)NC3=CC4=C(C=C3)N=CN(C4=O)C
Outline: (§1)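 K562 cells at 2×10^6 cells/mL were exposed to 10 μM compound for 30 min, then aliquots were heated for 3 min across 48°C-58°C, pooled, and extracted in PBS containing 0.5% NP-40 at 4°C. The supernatant after 21,000xg for 90 min was taken as soluble protein and measured by TMTpro 16plex LC-MS/MS with channel sums equalised. Thermal stability is reported relative to control samples, with values from duplicates. Fold changes are given on a log2 scale.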

[2] = compound: CC1=C(C=C(C=C1)NC(=O)C2=CC(=CC=C2)N(C)C)NC(=O)C3=CC=C(C=C3)O
Outline: as §1

[3] = compound: CC1=CC=C(C=C1)SC2=C3C=C(SC3=CN=C2)C(=O)N
Outline: as §1

[4] = compound: CC1=NC(=CC=C1)C2=C(N=C(N2)C(C)(C)C)C3=CC4=NC=CN=C4C=C3
Outline: as §1

Nexturastat A = compound: CCCCN(Cc1ccc(C(=O)NO)cc1)C(=O)Nc1ccccc1 [Nexturastat A]
Outline: as §1

vemurafenib = compound: CCCS(=O)(=O)Nc1ccc(F)c(C(=O)c2c[nH]c3ncc(-c4ccc(Cl)cc4)cc23)c1F [vemurafenib]
Outline: as §1

[5] = compound: CCCS(=O)(=O)Nc1ccc(F)c(C(=O)c2c[nH]c3ncc(Cl)cc23)c1F
Outline: as §1

[6] = compound: CCCc1cc(C)[nH]c(=O)c1CNC(=O)c1cc(-c2ccnc(N3CCN(C)CC3)c2)cc2c1cnn2C(C)C
Outline: as §1

givinostat = compound: CCN(CC)Cc1ccc2cc(COC(=O)Nc3ccc(C(=O)NO)cc3)ccc2c1 [givinostat]
Outline: as §1

barasertib = compound: CCN(CCCOc1ccc2c(Nc3cc(CC(=O)Nc4cccc(F)c4)[nH]n3)ncnc2c1)CCOP(=O)(O)O [barasertib]
Outline: as §1

[7] = compound: CC[C@@H]1C(=O)N(C)c2cnc(Nc3ccc(C(=O)NC4CCN(C)CC4)cc3OC)nc2N1C1CCCC1
Outline: as §1

volasertib = compound: CC[C@@H]1C(=O)N(C)c2cnc(Nc3ccc(C(=O)N[C@H]4CC[C@H](N5CCN(CC6CC6)CC5)CC4)cc3OC)nc2N1C(C)C [volasertib]
Outline: as §1

[8] = compound: CC[C@H](C)N1C=C(C2=C(C=C(C=C21)C3=CN=C(C=C3)N4CCNCC4)C(=O)NCC5=C(C=C(NC5=O)C)C)C
Outline: as §1

epoxomicin = compound: CC[C@H](C)[C@@H](C(=O)N[C@@H]([C@@H](C)O)C(=O)N[C@@H](CC(C)C)C(=O)[C@]1(CO1)C)NC(=O)[C@H]([C@@H](C)CC)N(C)C(=O)C [epoxomicin]
Outline: as §1

[9] = compound: CCn1c(C(=O)N(C2CC2)C2CC2)cc2c3c(ncn3C)c(Nc3cc(C)n(C)n3)nc21
Outline: as §1

[10] = compound: CCn1cc(-c2ccnc3[nH]c(-c4cccc(CN(C)C)c4)cc23)c(-c2ccc(NC(=O)N(C)C)cc2)n1
Outline: as §1

[11] = compound: CN(C)CC(=O)Nc1ccc2[nH]c(=O)c3ccccc3c2c1
Outline: as §1

rosiglitazone = compound: CN(CCOC1=CC=C(C=C1)C[C@H]2C(=O)NC(=O)S2)C3=CC=CC=N3 (racemic) [rosiglitazone]
Outline: as §1

[12] = compound: CN1C2=C(C3=C1C(=O)N(N=C3)CC4=CC(=CC=C4)N)SC(=C2)S(=O)C
Outline: as §1

[13] = compound: CN1CCC(CNc2ccc3ncc(-c4cccc(OC(F)(F)F)c4)n3n2)CC1
Outline: as §1

Measured: log2 fold change

SMC5 (UniProt Q8IY18)
Sequence of UniProt Q8IY18 (Q8IY18 whole entry, looked up): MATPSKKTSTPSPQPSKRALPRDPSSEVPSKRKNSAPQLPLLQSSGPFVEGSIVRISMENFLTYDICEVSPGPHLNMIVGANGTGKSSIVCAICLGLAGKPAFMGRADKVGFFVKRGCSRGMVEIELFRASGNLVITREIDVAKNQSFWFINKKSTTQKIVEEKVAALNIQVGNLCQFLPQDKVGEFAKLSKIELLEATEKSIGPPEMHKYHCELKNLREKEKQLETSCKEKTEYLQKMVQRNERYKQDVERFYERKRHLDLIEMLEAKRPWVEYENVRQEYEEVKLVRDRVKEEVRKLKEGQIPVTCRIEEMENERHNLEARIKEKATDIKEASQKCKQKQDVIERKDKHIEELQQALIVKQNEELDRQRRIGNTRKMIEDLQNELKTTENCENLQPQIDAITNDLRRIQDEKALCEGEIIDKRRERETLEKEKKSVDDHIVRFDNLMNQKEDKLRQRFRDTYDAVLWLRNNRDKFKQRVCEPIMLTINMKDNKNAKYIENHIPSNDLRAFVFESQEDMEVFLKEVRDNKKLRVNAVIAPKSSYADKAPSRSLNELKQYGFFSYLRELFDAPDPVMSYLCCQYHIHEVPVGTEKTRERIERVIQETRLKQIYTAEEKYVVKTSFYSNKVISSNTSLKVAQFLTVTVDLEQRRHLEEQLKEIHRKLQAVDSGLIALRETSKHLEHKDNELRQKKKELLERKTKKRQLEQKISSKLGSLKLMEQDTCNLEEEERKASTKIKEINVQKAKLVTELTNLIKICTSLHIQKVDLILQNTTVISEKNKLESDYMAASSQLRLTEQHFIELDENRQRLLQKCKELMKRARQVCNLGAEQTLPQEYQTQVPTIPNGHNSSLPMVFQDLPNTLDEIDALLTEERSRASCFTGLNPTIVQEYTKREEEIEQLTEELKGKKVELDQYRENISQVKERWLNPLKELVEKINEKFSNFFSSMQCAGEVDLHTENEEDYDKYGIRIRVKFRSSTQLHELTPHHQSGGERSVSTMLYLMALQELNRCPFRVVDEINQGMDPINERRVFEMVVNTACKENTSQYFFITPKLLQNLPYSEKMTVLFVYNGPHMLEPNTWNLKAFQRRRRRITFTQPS
inactive: [1] -0.038 | [2] -0.067 | [3] -0.017 | [4] -0.032 | Nexturastat A -0.014 | vemurafenib 0.043 | [5] -0.033 | [6] -0.02 | givinostat -0.033 | barasertib -0.048 | [7] 0.042 | volasertib 0.054 | [8] -0.009 | epoxomicin 0.018 | [9] -0.023 | [10] -0.025 | [11] 0.033 | rosiglitazone 0 | [12] 0.005 | [13] 0.037

TCERG1 (UniProt O14776)
Sequence of UniProt O14776 (O14776 whole entry, looked up): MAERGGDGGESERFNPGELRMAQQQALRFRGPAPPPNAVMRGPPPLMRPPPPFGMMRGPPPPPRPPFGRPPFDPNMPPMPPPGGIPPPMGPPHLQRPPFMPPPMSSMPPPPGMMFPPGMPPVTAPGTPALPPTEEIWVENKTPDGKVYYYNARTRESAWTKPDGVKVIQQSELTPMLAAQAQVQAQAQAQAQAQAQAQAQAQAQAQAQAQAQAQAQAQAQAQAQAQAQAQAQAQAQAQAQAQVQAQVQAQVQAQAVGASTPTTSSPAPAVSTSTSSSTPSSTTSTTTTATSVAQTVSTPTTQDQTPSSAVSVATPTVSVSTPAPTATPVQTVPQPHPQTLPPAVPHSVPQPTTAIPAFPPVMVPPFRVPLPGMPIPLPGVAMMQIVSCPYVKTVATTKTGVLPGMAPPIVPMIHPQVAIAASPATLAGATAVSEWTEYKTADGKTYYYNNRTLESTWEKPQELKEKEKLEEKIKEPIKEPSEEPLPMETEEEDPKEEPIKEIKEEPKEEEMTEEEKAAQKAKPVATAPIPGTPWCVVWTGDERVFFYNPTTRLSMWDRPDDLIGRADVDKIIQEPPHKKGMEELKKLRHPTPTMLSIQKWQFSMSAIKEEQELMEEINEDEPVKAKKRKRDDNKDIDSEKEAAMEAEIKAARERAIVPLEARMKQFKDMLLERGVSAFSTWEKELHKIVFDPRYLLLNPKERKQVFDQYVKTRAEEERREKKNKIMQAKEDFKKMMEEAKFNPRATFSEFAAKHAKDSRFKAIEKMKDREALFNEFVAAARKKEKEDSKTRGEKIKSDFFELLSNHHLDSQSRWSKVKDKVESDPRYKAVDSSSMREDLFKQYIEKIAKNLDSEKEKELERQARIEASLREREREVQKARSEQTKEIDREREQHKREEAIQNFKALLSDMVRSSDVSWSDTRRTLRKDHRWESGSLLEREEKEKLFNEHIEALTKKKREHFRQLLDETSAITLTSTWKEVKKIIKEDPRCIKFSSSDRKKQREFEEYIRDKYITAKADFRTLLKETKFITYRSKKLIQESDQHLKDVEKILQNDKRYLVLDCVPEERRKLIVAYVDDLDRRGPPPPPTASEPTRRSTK
inactive: [1] 0.061 | [2] -0.147 | [3] 0.08 | [4] 0.077 | Nexturastat A -0.144 | vemurafenib 0.118 | [5] 0.135 | [6] -0.006 | givinostat 0.146 | barasertib 0.107 | [7] -0.145 | [8] 0.133 | epoxomicin 0.116 | [9] -0.076 | [10] -0.032 | [11] 0.135 | rosiglitazone 0.071 | [12] -0.038 | [13] -0.136
active: volasertib -0.445

STX7 (UniProt O15400)
inactive: [1] -0.003 | [2] 0.025 | [3] -0.002 | [4] 0.055 | Nexturastat A -0.023 | vemurafenib -0.036 | [5] 0 | [6] 0 | givinostat -0.002 | barasertib -0.02 | [7] -0.021 | volasertib 0.057 | [8] -0.03 | epoxomicin -0.008 | [9] 0.032 | [10] 0.094 | [11] -0.006 | rosiglitazone -0.004 | [12] 0.005 | [13] -0.116

SRRM2 (UniProt Q9UQ35)
inactive: [1] -0.022 | [2] 0.01 | [3] -0.067 | [4] 0.147 | Nexturastat A 0.156 | vemurafenib 0.068 | [5] 0.007 | [6] 0.01 | givinostat 0.082 | barasertib -0.041 | [7] -0.025 | volasertib 0.009 | [8] 0.046 | epoxomicin -0.071 | [9] -0.016 | [10] -0.072 | [11] 0.053 | rosiglitazone 0.046 | [12] 0.062 | [13] -0.222

SNX2 (UniProt O60749)
Sequence of UniProt O60749 (O60749 whole entry, looked up): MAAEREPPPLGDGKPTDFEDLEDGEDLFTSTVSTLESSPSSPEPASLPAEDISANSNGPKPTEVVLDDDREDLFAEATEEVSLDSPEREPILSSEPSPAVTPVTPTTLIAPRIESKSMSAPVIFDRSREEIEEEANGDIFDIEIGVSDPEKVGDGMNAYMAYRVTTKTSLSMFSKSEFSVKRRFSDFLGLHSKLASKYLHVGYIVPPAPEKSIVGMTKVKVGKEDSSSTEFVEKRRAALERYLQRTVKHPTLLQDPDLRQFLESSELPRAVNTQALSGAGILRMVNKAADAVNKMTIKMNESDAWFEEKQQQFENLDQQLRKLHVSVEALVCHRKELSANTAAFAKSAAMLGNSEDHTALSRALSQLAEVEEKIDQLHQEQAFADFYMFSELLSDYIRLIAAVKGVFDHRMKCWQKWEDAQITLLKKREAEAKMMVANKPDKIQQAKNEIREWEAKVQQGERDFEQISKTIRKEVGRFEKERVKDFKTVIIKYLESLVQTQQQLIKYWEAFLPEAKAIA
inactive: [1] 0.009 | [2] -0.022 | [3] 0.02 | [4] 0.012 | Nexturastat A 0.021 | vemurafenib 0.013 | [5] 0.052 | [6] -0.036 | givinostat 0.073 | barasertib 0.037 | [7] -0.129 | volasertib -0.053 | [8] 0.093 | epoxomicin 0.026 | [9] -0.102 | [10] -0.08 | [11] 0.005 | rosiglitazone 0.054 | [12] -0.003
active: [13] -0.332

SSB (UniProt P05455)
inactive: [1] -0.02 | [2] 0.024 | [3] -0.026 | [4] 0.024 | Nexturastat A 0.019 | vemurafenib -0.003 | [5] 0.003 | [6] 0.036 | givinostat -0.175 | barasertib 0.074 | [7] -0.154 | volasertib -0.131 | [8] 0.083 | epoxomicin -0.011 | [9] 0.015 | [10] 0.04 | [11] -0.012 | rosiglitazone 0.044 | [12] -0.001 | [13] -0.194

TANK (UniProt Q92844)
Sequence of UniProt Q92844 (Q92844 whole entry, looked up): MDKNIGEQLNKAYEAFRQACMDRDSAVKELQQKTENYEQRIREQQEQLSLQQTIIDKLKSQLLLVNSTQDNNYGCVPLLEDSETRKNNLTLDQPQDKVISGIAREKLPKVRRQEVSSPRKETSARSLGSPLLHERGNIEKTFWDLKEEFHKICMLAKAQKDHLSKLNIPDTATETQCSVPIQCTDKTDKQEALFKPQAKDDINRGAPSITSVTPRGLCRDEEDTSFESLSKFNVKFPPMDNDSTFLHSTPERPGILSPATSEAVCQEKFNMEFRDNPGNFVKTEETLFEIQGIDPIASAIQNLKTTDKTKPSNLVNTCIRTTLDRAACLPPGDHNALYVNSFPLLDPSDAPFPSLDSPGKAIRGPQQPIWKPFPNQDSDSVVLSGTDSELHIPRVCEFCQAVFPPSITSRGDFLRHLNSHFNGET
inactive: [1] -0.076 | [2] 0.059 | [3] 0.007 | [4] 0.028 | Nexturastat A -0.047 | vemurafenib -0.031 | [5] -0.018 | [6] 0.065 | givinostat 0.013 | barasertib 0.089 | [7] 0.057 | volasertib -0.105 | [8] -0.064 | epoxomicin -0.021 | [9] -0.074 | [10] 0.074 | [11] -0.012 | rosiglitazone -0.012 | [12] -0.117 | [13] -0.072

STK25 (UniProt O00506)
Sequence of UniProt O00506 (O00506 whole entry, looked up): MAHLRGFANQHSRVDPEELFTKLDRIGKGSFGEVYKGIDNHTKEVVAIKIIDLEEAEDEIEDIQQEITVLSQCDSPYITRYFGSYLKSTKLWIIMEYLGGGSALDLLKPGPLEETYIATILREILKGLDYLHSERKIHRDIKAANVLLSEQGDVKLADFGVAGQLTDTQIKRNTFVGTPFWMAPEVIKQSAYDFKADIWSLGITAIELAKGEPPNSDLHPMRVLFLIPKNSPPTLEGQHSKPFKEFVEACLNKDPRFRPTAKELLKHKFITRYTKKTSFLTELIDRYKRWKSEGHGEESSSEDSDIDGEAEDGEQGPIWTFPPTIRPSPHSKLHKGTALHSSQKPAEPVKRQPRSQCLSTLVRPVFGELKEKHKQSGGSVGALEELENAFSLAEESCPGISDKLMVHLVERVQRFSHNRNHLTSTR
inactive: [1] -0.102 | [2] 0.014 | [3] -0.011 | [4] 0.029 | Nexturastat A -0.006 | vemurafenib -0.021 | [5] 0.011 | [6] -0.052 | givinostat 0.056 | barasertib 0.025 | [7] -0.031 | volasertib -0.107 | [8] 0.024 | epoxomicin 0.033 | [9] -0.041 | [10] -0.008 | [11] -0.024 | rosiglitazone 0.077 | [12] 0.017 | [13] -0.216

SRSF2 (UniProt Q01130)
Sequence of UniProt Q01130 (Q01130 whole entry, looked up): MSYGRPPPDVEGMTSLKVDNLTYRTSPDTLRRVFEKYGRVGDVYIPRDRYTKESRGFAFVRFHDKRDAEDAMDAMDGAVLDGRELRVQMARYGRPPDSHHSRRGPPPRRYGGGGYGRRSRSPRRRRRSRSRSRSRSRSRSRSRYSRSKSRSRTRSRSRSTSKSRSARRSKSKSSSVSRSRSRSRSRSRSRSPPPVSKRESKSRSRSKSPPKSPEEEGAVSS
inactive: [1] -0.023 | [2] 0.053 | [3] -0.033 | [4] -0.032 | Nexturastat A 0.036 | vemurafenib -0.046 | [5] -0.025 | [6] -0.023 | givinostat 0.005 | barasertib -0.007 | [7] 0.087 | volasertib 0.134 | [8] -0.027 | epoxomicin -0.069 | [9] 0.047 | [10] 0.022 | [11] -0.082 | rosiglitazone -0.024 | [12] 0.045 | [13] 0.054

SPTBN1 (UniProt Q01082)
inactive: [1] 0.018 | [2] 0.02 | [3] 0.004 | [4] -0.036 | Nexturastat A 0.088 | vemurafenib 0.058 | [5] 0.006 | [6] 0.051 | givinostat 0.049 | barasertib 0.019 | [7] 0.009 | volasertib -0.163 | [8] 0.079 | epoxomicin -0.024 | [9] -0.048 | [10] 0.013 | [11] 0.018 | rosiglitazone 0.001 | [12] 0.081 | [13] 0.048

SUOX (UniProt P51687)
active: [4] -0.334 | [13] -0.31
inactive: [1] -0.012 | [2] -0.002 | [3] -0.007 | Nexturastat A -0.021 | vemurafenib -0.046 | [5] -0.051 | [6] 0.023 | givinostat -0.033 | barasertib 0.007 | [7] 0.003 | volasertib -0.04 | [8] -0.02 | epoxomicin 0.013 | [9] 0.026 | [10] 0 | [11] 0.005 | rosiglitazone 0.012 | [12] -0.07

SMPD4 isoform 4 (UniProt Q9NXE4)
active: [13] -0.32
inactive: [1] 0.022 | [2] -0.011 | [3] 0.075 | [4] 0.112 | Nexturastat A 0.075 | vemurafenib 0.02 | [5] 0.058 | [6] -0.034 | givinostat 0.066 | barasertib 0.13 | [7] -0.067 | volasertib -0.076 | [8] 0.068 | epoxomicin -0.008 | [9] -0.049 | [10] -0.081 | [11] 0.036 | rosiglitazone 0.075 | [12] -0.075

STK26 (UniProt Q9P289)
Sequence of UniProt Q9P289 (Q9P289 whole entry, looked up): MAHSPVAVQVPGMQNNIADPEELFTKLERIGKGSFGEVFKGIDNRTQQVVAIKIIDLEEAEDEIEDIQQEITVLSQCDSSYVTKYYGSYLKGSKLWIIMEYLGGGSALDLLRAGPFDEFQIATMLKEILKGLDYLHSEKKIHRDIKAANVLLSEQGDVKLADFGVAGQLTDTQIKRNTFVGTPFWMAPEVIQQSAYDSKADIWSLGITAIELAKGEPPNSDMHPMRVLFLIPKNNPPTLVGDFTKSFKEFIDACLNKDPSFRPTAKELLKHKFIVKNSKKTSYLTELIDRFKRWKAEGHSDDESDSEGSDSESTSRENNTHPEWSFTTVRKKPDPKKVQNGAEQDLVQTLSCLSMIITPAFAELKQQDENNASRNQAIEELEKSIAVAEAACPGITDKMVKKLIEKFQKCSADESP
inactive: [1] -0.083 | [2] -0.037 | [3] 0.068 | [4] 0.015 | Nexturastat A 0.044 | vemurafenib -0.04 | [5] -0.03 | [6] 0.014 | givinostat 0.086 | barasertib 0.08 | [7] -0.017 | volasertib -0.062 | [8] 0.018 | epoxomicin 0.084 | [9] -0.003 | [10] -0.117 | [11] -0.033 | rosiglitazone 0.068 | [12] 0.014 | [13] -0.191

SMARCE1 (UniProt Q969G3)
Sequence of UniProt Q969G3 (Q969G3 whole entry, looked up): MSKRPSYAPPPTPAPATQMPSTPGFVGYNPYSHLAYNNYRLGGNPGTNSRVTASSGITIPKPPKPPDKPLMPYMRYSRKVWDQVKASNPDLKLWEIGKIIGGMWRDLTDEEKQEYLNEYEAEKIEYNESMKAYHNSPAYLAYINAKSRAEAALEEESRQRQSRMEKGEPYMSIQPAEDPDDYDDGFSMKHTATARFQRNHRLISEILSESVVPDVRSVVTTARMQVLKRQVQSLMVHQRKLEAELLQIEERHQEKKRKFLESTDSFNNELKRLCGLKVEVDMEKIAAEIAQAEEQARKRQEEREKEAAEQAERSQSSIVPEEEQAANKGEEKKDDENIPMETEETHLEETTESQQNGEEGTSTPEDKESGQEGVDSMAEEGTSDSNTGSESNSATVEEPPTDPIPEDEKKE
inactive: [1] -0.025 | [2] -0.058 | [3] -0.003 | [4] 0.074 | Nexturastat A 0.121 | vemurafenib -0.123 | [5] 0.085 | [6] -0.522 | givinostat 0.028 | barasertib 0.042 | [7] -0.006 | volasertib -0.125 | [8] 0.087 | epoxomicin -0.033 | [9] -0.071 | [10] 0.053 | [11] -0.036 | rosiglitazone -0.222 | [12] 0.058 | [13] -0.045

STAT5B (UniProt P51692)
inactive: [1] -0.165 | [2] -0.102 | [3] 0.222 | [4] 0.111 | Nexturastat A 0.014 | vemurafenib 0.046 | [5] 0.08 | [6] 0.101 | givinostat 0.145 | barasertib 0.113 | [7] -0.221 | volasertib -0.333 | [8] 0.36 | epoxomicin 0.004 | [9] -0.037 | [10] 0.052 | [11] 0.105 | rosiglitazone -0.003 | [12] -0.063 | [13] -0.045

SNX11 (UniProt Q9Y5W9)
Sequence of UniProt Q9Y5W9 (Q9Y5W9 whole entry, looked up): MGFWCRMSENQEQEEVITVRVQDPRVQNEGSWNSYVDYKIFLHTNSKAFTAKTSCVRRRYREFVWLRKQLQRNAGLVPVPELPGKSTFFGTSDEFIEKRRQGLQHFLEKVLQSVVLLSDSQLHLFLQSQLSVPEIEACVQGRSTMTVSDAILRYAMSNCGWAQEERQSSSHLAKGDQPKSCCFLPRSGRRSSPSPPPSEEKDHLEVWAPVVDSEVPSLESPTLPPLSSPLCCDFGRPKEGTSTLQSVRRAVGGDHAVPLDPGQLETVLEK
inactive: [1] -0.008 | [2] 0.012 | [3] -0.003 | [4] 0.043 | Nexturastat A 0.014 | vemurafenib 0.043 | [5] 0.025 | [6] 0.022 | givinostat -0.006 | barasertib 0.019 | [7] -0.167 | volasertib -0.324 | [8] 0.066 | epoxomicin -0.031 | [9] -0.097 | [10] -0.022 | [11] -0.024 | rosiglitazone -0.007 | [12] 0.167
active: [13] -0.646
